Measurements from PubChem BioAssay.
Active and inactive are the calls of the source.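 Rule for the calls, unless noted: active = viability loss from added drug above about 55%, and viability with drug at most 40%, in both replicates (limit read from the data, passing the limit was not always enough); inconclusive = both conditions met in only one replicate; inactive = neither replicate meets both conditions.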

Test: growth inhibitors of H69AR lung tumor, primary screen, human, duplicate replicates (AID 580;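 active = viability at or under a set limit in both replicates, limit being median viability minus 3 SD, cut at about 48% in these data, passing the limit was not always enough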;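 note: 100% = mean luminescence of untreated wells and 0% = no signal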)
Settings: H69AR lung tumor cells viability, ATP luminescence, 72 h; at 10 µM; stronger effect = lower value
With `COc1ccc(C2/C(=C(/O)c3ccccc3)C(=O)C(=O)N2c2ncccn2)cc1OC` (stereo not drawn) the viability was 108% (inactive).
With `CC(=O)SCC(=O)N=c1sc2cc(F)ccc2n1C` the viability was 93.4% (inactive).
For `O=c1c2ccccc2[nH]c(=S)n1CCN1CCC(=C(c2ccc(F)cc2)c2ccc(F)cc2)CC1`, the viability was 78.8% (inactive).
In the case of `CCn1c(SCC(N)=O)nnc1-c1ccc(S(=O)(=O)N2CCN(C)CC2)cc1`, the viability is reported as 95.8% (inactive).
With `CCc1ccccc1N1C(=O)C2CC(C)=C(C)CC2C1=O` (stereo not drawn) the viability was 103% (inactive).
For `CC(NC(=O)NC12CC3CC(CC(C3)C1)C2)C1CCCO1` (stereo not drawn), the viability was 103% (inactive).
For `Cc1ccc(Nc2nc(N)nc(CN3CCN(Cc4ccc5c(c4)OCO5)CC3)n2)cc1`, the viability was 82.2% (inactive).
With `Cc1cc(N2CCN(C3CCCC3)CC2)n2c(nc3ccccc32)c1C#N` the viability was 91.4% (inactive).
For `CC(C)OC(=O)c1cc(NC(=O)C2C3CCC(O3)C2C(=O)O)cc(C(=O)OC(C)C)c1` (stereo not drawn), the viability was 92.9% (inactive).
With `Cc1cc(NC(=O)CSc2nc(C3CC3)nc3sc4c(c23)CCC(C)C4)no1` (stereo not drawn) the viability was 102% (inactive).
In the case of `O=C(CSc1nc(-c2ccco2)cc(C(F)(F)F)n1)N1CCCc2ccccc21`, the viability is reported as 84% (inactive).
With `O=C(CN1C(=O)CC(c2ccco2)Sc2ccccc21)Nc1ccc2c(c1)OCCO2` (stereo not drawn) the viability was 76.9% (inactive).
With `COc1cccc2c(=O)cc(C)n(CC(=O)Nc3ccc(C)c(C)c3)c12` the viability was 95.5% (inactive).
In the case of `Cc1cc(NC(=O)C(C)(C)C)no1`, the viability is reported as 99.2% (inactive).
With `c1coc(CN2CN=C(Nc3nc4ccccc4s3)NC2)c1` the viability was 96.4% (inactive).
In the case of `NNC(=O)c1ccncc1`, the viability is reported as 104% (inactive).
With `O=C(CCCCn1c(=O)c2ccccc2n(Cc2ccc(Cl)cc2)c1=O)NCc1ccco1` the viability was 29.6% (active).
With `Fc1cccc(NCc2cn3ccccc3n2)c1` the viability was 87.6% (inactive).
With `Cc1oncc1C(=O)Nc1ccc(C(F)(F)F)cc1` the viability was 97.2% (inactive).
For `COC(=O)Cc1cc(=O)n(-c2ccccc2)[nH]1`, the viability was 87.9% (inactive).
With `Cc1ccc(-c2nn[nH]n2)cc1` the viability was 107% (inactive).
With `Cc1cc(C)n2nc[n+](C)c2n1` the viability was 96.4% (inactive).
In the case of `CCCC1(C(=O)OC)NC(c2cc(OC)c(OC)c(OC)c2)C2C(=O)N(CC)C(=O)C21` (stereo not drawn), the viability is reported as 88.9% (inactive).

Test: reversal of MRP1-mediated doxorubicin resistance, pilot screen, H69AR cells, doxorubicin co-treatment (AID 601)
Settings: H69AR cells + 2 uM doxorubicin, CellTiter-Glo, 72 h; at 10 µM; stronger effect = higher value
For `CCn1cnc2sc(C(=O)Nc3ccc4c(c3)OCO4)c(C)c2c1=O`, the differential viability (reversal) was 11% (inactive).
With `CC1CC(C)CN(CC(=O)Nc2ccc(S(N)(=O)=O)cc2)C1` (stereo not drawn) the differential viability (reversal) was 2.1% (inactive).
For `Cc1ccc(S(=O)(=O)N2CCN(C(=O)CSC3CCCC3)CC2)c(C)c1`, the differential viability (reversal) was -7.29% (inactive).
With `COc1ccc(C(=O)Nc2nc(C)c(C(=O)N(C)C)s2)cc1OC` the differential viability (reversal) was 10.6% (inactive).
For `C=CCOC(=O)CC(NC(=O)c1ccccc1)c1ccccc1` (stereo not drawn), the differential viability (reversal) was 19.7% (inactive).
In the case of `Cc1nc(Sc2cccn2C)c(C(F)(F)F)c(=O)[nH]1`, the differential viability (reversal) is reported as 13.2% (inactive).
In the case of `O=C(OCC(=O)c1ccccc1Br)c1ccccn1`, the differential viability (reversal) is reported as 5.17% (inactive).
With `CCCCSc1nnc([C@H](C)NC(=O)OC(C)(C)C)o1` the differential viability (reversal) was -10.7% (inactive).
For `CCOc1ccccc1C1N(c2ccc(F)cc2)C(=O)C2CCCN21` (stereo not drawn), the differential viability (reversal) was 19.2% (inactive).
For `CCOc1ncccc1C(=O)Nc1ccc(Cl)cc1`, the differential viability (reversal) was -3.41% (inactive).
With `O=C(CSc1nc(N2CCCCC2)nc(N2CCCCC2)n1)Nc1nccs1` the differential viability (reversal) was 4.8% (inactive).
With `O=C(Nc1ncnc2sc3c(c12)CCC3)c1ccco1` the differential viability (reversal) was -2.91% (inactive).
In the case of `CCc1nnc(SCc2cn3c(C)cc(C)nc3n2)n1N`, the differential viability (reversal) is reported as 15.7% (inactive).
For `O=C(c1ccco1)N1CCN(c2nc(C(F)(F)F)nc3c2nnn3Cc2ccccc2)CC1`, the differential viability (reversal) was -2.53% (inactive).
For `O=C(CSc1nnc(-c2ccccc2)o1)NC1CCCCC1`, the differential viability (reversal) was 14.7% (inactive).
For `Cn1c(Cl)cnc1C1CC(=O)c2cc(Cl)ccc2O1` (stereo not drawn), the differential viability (reversal) was 0.045% (inactive).
With `C1COC(NC(C2CC2)C2CC2)=N1` the differential viability (reversal) was 5.27% (inactive).
For `COc1ccc(C2/C(=C(/O)c3ccccc3)C(=O)C(=O)N2c2ncccn2)cc1OC` (stereo not drawn), the differential viability (reversal) was 8.68% (inactive).
For `CC(=O)SCC(=O)N=c1sc2cc(F)ccc2n1C`, the differential viability (reversal) was -2.64% (inactive).
In the case of `O=c1c2ccccc2[nH]c(=S)n1CCN1CCC(=C(c2ccc(F)cc2)c2ccc(F)cc2)CC1`, the differential viability (reversal) is reported as -4.72% (inactive).
With `CCn1c(SCC(N)=O)nnc1-c1ccc(S(=O)(=O)N2CCN(C)CC2)cc1` the differential viability (reversal) was 9.21% (inactive).
With `CCc1ccccc1N1C(=O)C2CC(C)=C(C)CC2C1=O` (stereo not drawn) the differential viability (reversal) was 18% (inactive).
For `CC(NC(=O)NC12CC3CC(CC(C3)C1)C2)C1CCCO1` (stereo not drawn), the differential viability (reversal) was 10.1% (inactive).
For `Cc1ccc(Nc2nc(N)nc(CN3CCN(Cc4ccc5c(c4)OCO5)CC3)n2)cc1`, the differential viability (reversal) was 2.44% (inactive).
With `Cc1cc(N2CCN(C3CCCC3)CC2)n2c(nc3ccccc32)c1C#N` the differential viability (reversal) was 28.1% (inactive).
For `CC(C)OC(=O)c1cc(NC(=O)C2C3CCC(O3)C2C(=O)O)cc(C(=O)OC(C)C)c1` (stereo not drawn), the differential viability (reversal) was 3.01% (inactive).
In the case of `Cc1cc(NC(=O)CSc2nc(C3CC3)nc3sc4c(c23)CCC(C)C4)no1` (stereo not drawn), the differential viability (reversal) is reported as 15.6% (inactive).
For `O=C(CSc1nc(-c2ccco2)cc(C(F)(F)F)n1)N1CCCc2ccccc21`, the differential viability (reversal) was 2.16% (inactive).
In the case of `O=C(CN1C(=O)CC(c2ccco2)Sc2ccccc21)Nc1ccc2c(c1)OCCO2` (stereo not drawn), the differential viability (reversal) is reported as 1.83% (inactive).
In the case of `COc1cccc2c(=O)cc(C)n(CC(=O)Nc3ccc(C)c(C)c3)c12`, the differential viability (reversal) is reported as 13.4% (inactive).
For `Cc1cc(NC(=O)C(C)(C)C)no1`, the differential viability (reversal) was 16% (inactive).
In the case of `c1coc(CN2CN=C(Nc3nc4ccccc4s3)NC2)c1`, the differential viability (reversal) is reported as -0.14% (inactive).
In the case of `NNC(=O)c1ccncc1`, the differential viability (reversal) is reported as 10.2% (inactive).
With `O=C(CCCCn1c(=O)c2ccccc2n(Cc2ccc(Cl)cc2)c1=O)NCc1ccco1` the differential viability (reversal) was -13.4% (inactive).
In the case of `Fc1cccc(NCc2cn3ccccc3n2)c1`, the differential viability (reversal) is reported as -1.66% (inactive).
With `Cc1oncc1C(=O)Nc1ccc(C(F)(F)F)cc1` the differential viability (reversal) was 9.38% (inactive).
For `COC(=O)Cc1cc(=O)n(-c2ccccc2)[nH]1`, the differential viability (reversal) was -0.48% (inactive).
For `Cc1ccc(-c2nn[nH]n2)cc1`, the differential viability (reversal) was -4.72% (inactive).
In the case of `Cc1cc(C)n2nc[n+](C)c2n1`, the differential viability (reversal) is reported as 11.4% (inactive).
With `CCCC1(C(=O)OC)NC(c2cc(OC)c(OC)c(OC)c2)C2C(=O)N(CC)C(=O)C21` (stereo not drawn) the differential viability (reversal) was -1.5% (inactive).
